LASV entry inh: qHTS for Inhibitors of binding or entry into cells for Lassa Virus; AID 540256, 2011; actives 1.2% (n = 300,000); Potency, µM (series often up to 37.9 µM), inactives show at the top dose activity change, negative = inhibition, actives largely listed as inhibitors; Lassa virus pseudotype entry inhibition, cell reporter; calls by dose curve; tested in HEK293 cells; also: potency is read from the fitted curve at half-maximal effect; nearly all actives have a fitted effect of over 50% in size
FBPA Giardia inh: qHTS Assay for Inhibitors of Fructose-1,6-bisphosphate Aldolase from Giardia Lamblia. A8B2U2. purified Giardia FBPA. Potency, µM (titrated, usually from 59.6 µM), without a hit: at the top dose activity, negative = inhibition, hits mostly inhibitors. actives 0.71% (n = 290,000); also: potency is read from the fitted curve at half-maximal effect; nearly all actives have a fitted effect of over 55% in size
Target sequence (A8B2U2 whole entry, looked up): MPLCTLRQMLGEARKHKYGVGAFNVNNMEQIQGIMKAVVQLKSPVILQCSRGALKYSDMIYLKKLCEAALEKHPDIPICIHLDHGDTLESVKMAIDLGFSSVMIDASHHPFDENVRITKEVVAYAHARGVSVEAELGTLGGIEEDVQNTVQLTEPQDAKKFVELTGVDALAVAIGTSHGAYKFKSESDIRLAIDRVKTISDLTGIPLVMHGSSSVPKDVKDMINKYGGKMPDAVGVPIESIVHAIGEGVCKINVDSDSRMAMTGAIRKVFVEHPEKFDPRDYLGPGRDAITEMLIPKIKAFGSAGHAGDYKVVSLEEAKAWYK
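40 nM FBPA preincubated 10 min at RT with compound (up to 57.5 uM final), then substrate plus GAPDH/TPI/NAD/arsenate coupling and diaphorase/resazurin added. Fluorescence read after 20 min at RT, 525/598 nm.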
HCV inhibitor: qHTS Assay for Inhibitors of Hepatitis C Virus (HCV) | actives 3.4% (n = 340,000) | Potency, µM (doses to about 41.8 µM), without a hit: top-dose activity change, negative = inhibition, most hits filed as inhibitors | Huh7.5.1 HCVcc-Cre infection, luciferase reporter, 44 h | AID 651820, 2012; also: potency is read from the fitted curve at half-maximal effect
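1,000 cells/well; 4 h culture; + compound; + HCVcc-Cre (~0.5 moi); 44 h; luciferase substrate, RT 15 min; read 15 sec.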
FMDV antiviral: High Throughput Screening for Foot and Mouth Disease Virus Antivirals. FMDV antiviral cell-based qHTS. Potency, µM (top dose mostly 57.9 µM), for inactives: at the highest dose activity change, negative = inhibition, actives largely listed as inhibitors. actives 1.2% (n = 410,000); calls by dose curve; tested in HEK293T cells; also: read-out not given here; potency is read from the fitted curve at half-maximal effect; nearly all actives have a fitted effect of over 45% in size
HCMV antiviral: qHTS Assay for inhibitors of the human cytomegalovirus (HCMV); HFF cells, HCMV-luciferase reporter, 72 h; stronger effect = lower value; activity change, negative = inhibition, % at 57.5 µM; actives 4.5% (n = 410,000); AID 1259415, 2018; in the data active = activity change below about -60%; inconclusive = no clear call, values can overlap the other calls; inactive = above about -39%
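Inhibition of viral replication was scored as loss of reporter luminescence in HFFs infected with HCMV-luciferase (MOI 1 PFU/cell) for 72 h; compounds tested at 2 doses, normalized to buffer and Salinomycin controls.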
Marburg entry inh: qHTS for inhibitors of binding or entry into cells for Marburg Virus. Marburg virus pseudotyped entry inhibition, cell reporter. Potency, µM (top dose mostly 37.8 µM), for inactives: top-dose activity change, negative = inhibition, actives largely listed as inhibitors. actives 1.8% (n = 300,000); calls by dose curve; tested in HEK293 cells; also: potency is read from the fitted curve at half-maximal effect
Starred values were filed as active, the others as inactive; u = inconclusive; x = no result shown; ! = a repeat was not active; [ ] = remark or other dose. The list is not random: actives were taken first. Their share in the collection is about 8.3%. Unless noted, calls follow the shape of the dose curve; as a rule, active = well fitted curve in the direction sought with a large enough effect; inconclusive = small, poorly fitted or top-dose-only effect, or another doubt; inactive = no such curve, though single readings can be large; an effect the other way counts as inactive or inconclusive. % is scaled to controls: 0 for no effect and ±100 for the full control effect.

SMILES	LASV entry inh	FBPA Giardia inh	HCV inhibitor	FMDV antiviral	HCMV antiviral	Marburg entry inh
COCCN1CCN(c2nc(C(=O)Nc3ccc(F)c(Cl)c3)cs2)C1=O	x	x	x	x	-18	x
COc1ccc(C(=O)Nc2ccc(NC(=O)c3cccs3)cc2)cc1[N+](=O)[O-]	-13%	2%	2%	-8%	41	-28%
CCCn1c(C)nc2c(NC3CCN(Cc4ccccc4)C3)nc(C)nc21 (centres undefined)	x	-1%	x	x	x	x
CCOc1ccc(S(=O)(=O)Nc2cc(SCC(=O)O)c(O)c3ccccc23)cc1	x	6.3µM*	10µM*	u	9	x
CCCCn1c(SCC(=O)Nc2nnc(C(C)C)s2)nc2c1c(=O)n(C)c(=O)n2C	u	-3%	u	-17%	-75*	-4%
Cc1cnc(C(=O)O)c[n+]1[O-]	x	-14%	x	-4%	x	x
O=C(NCc1nnc2n1CCN(Cc1cccc(Cl)c1)CC2)c1cccc(F)c1	x	x	x	-1%	x	x
c1nc(N2CCCCC2)c2[nH]cnc2n1	-5%	-8%	-2%	5%	-71*	u
O=C(CCc1nc(-c2ccc(Cl)cc2)no1)NC1CCCC1	x	-12%	6%	-1%	13	x
COc1ccccc1C(C(=O)NC1CCCCC1)N(C(=O)c1csnn1)C1CC1 (centres undefined)	12%	-6%	0%	25%	-27	-16%[46.1 µM]
CCCc1nc(SCC(=O)N2c3ccccc3CC2C)c2c(C)c(C)sc2n1 (centres undefined)	u	4%	u	x	u	9.2µM*
COc1cc(=O)n2c(c1C(=O)NCc1ccco1)CCN(C(=O)c1c(F)ccc(F)c1F)CC2	x	x	x	13%	x	x
CCN1CCN(Cc2ccc(NC(=O)c3cc(NC(=O)c4cc5cccc(OC)c5o4)cc(OC)c3)cc2C(F)(F)F)CC1	x	-7%	-20%	40µM*!	-102*!	x
COCCN1CCN(C(=O)c2cnn(-c3nccc(-c4ccco4)n3)c2C2CC2)CC1	x	x	x	5%	x	x
O=C(N/N=C/C(Br)=C/c1ccccc1)c1cnccn1	u	-2%	-8%	25%	-61*	u
Cc1ccc(S(=O)(=O)N2CCN(C(=O)c3cc4c(s3)CCCC4)CC2)cc1	x	x	4%	-30%	9	x
CC1Cc2ccccc2N1C(=O)CSc1nnc2c(n1)[nH]c1ccccc12 (centres undefined)	-11%	3%	-5%	14µM*	-5	-13%
Cc1cccc(-c2nc(CSCC(=O)N3CCN(c4ccccn4)CC3)c(C)o2)c1	u	3%	11µM*	16µM*	-66*	u
COc1ccc2sc(N(CCCN(C)C)C(=O)c3ccc(C(=O)c4ccccc4)cc3)nc2c1	u	x	u	-17%	-3	u
COc1cccc(/C=C2\SC(=S)N(CCC(=O)N3CCCCC3CCO)C2=O)c1 (centres undefined)	x	2%	u	-5%	-98*	x
Cc1c(Cl)cccc1-n1c(SCC(=O)NCc2ccccc2)nc2n[nH]c(C)c2c1=N	-27%[46.1 µM]	x	x	-21%	-61*	x
CCCOc1ccc(C(=O)Nc2ccc(NC(=O)c3ccccc3)c(Br)c2)cc1	-1%[46.1 µM]	x	x	-6%	9	x
Cc1ccc(C(=O)NC(=S)Nc2ccc(NC(=O)c3cccs3)cc2)cc1[N+](=O)[O-]	5%	1%	-10%	u	-78*	-20%
Cc1cc(C(=O)CCl)c(C)n1Cc1ccco1	u	-3%	u	28µM*	-97*	u
N#Cc1cc2c(nc1SCC(=O)Nc1ccc(OC(F)(F)F)cc1)C1CCN2CC1	-29%[46.1 µM]	x	x	-42%	-72*	x
SMILES	LASV entry inh	FBPA Giardia inh	HCV inhibitor	FMDV antiviral	HCMV antiviral	Marburg entry inh
O=C(NCCO)c1cc2c([nH]c3ccccc32)c(-c2ccccc2)n1	-12%	-17%	u	-4%	69	-1%
COC(=O)c1c(-c2ccc(C)cc2)csc1NC(=S)NC(=O)c1ccc(F)cc1	1%	-1%	2%	-21%	1	9%
CN(C)CCCN(C(=O)c1ccc(C(=O)c2ccccc2)cc1)c1nc2cc3c(cc2s1)OCO3	11µM*	-12%	14µM*	u	u	16µM*
CCC(C)n1c(O)c(/C=N/Nc2ccccc2)c(=O)[nH]c1=S (centres undefined)	u	-26%	-4%	12%	-80*	4%
O=C1CS(=O)(=O)N(Cc2ccccc2F)c2ccc(Br)cc21	x	x	-1%	0%	-11	x
COc1ccc(OC)c(N2CC(O)=C(c3nc4ccccc4s3)C2=N)c1	u	0%	25µM*	7%	-9	u
Cc1ccc(C(=O)NC(=S)Nc2ccc(N3CCOCC3)cc2)cc1C	-21%	-11%	7.9µM*	-29%	-24	u
Cc1ccc2nc(SCC(=O)NCC3Cc4cccc(-c5nc(C)cnc5C)c4O3)[nH]c2c1 (centres undefined)	x	x	x	10%	x	x
Cc1nc(C(=O)NCCCO)cc2c1[nH]c1ccccc12	x	7%	u	19%	8	x
Cc1noc(/C=C/N(C)C)c1S(=O)(=O)N1CCCC(C(=O)NCc2ccccc2Cl)C1 (centres undefined)	-9%	-6%	u	-12%	-98*	-3%
N=c1c(C(=O)NC2CCCCC2)cc2c(=O)n3ccccc3nc2n1Cc1ccccc1	x	x	11µM*	-11%	u	x
Cc1cccc(-c2nc(CSCC(=O)N3CCN(c4cccc(C)c4C)CC3)c(C)o2)c1	7%[46.1 µM]	x	x	u	-65*	x
COc1ccc(C(=O)N/N=C/C(Br)=C/c2ccccc2)cc1	6%	-10%	u	-6%	-65*	-2%
CN(Cc1ccccc1)C(=O)CN1C(=O)COc2ccc(S(=O)(=O)N3CCCC3)cc21	3%[46.1 µM]	5%	11%	22%	-8	5%[46.1 µM]
CCOc1ccc(CN2CCN(S(=O)(=O)c3ccc(Cl)cc3)CC2)cc1	u	x	x	-22%	-15	x
CN(c1ccc(OCC(=O)N2CCN(c3ccc(F)cc3)CC2)cc1)S(=O)(=O)c1cccs1	u	-4%	3.5µM*	-24%	-38	8.9µM*
Cn1c(C(=O)N2CCCC(C(=O)N3CCN(c4ccccc4)CC3)C2)cc2sccc21 (centres undefined)	x	x	x	u	-28	u
CC1Cc2ccccc2N1C(=O)CSc1nnc(-c2ccccc2)c(-c2ccccc2)n1 (centres undefined)	u	-3%	10µM*	u	-83*	u

Screening results: PubChem, National Center for Advancing Translational Sciences (NCATS)
